Test results reported in the supplement of paper PMC4466140.

B1: unnamed (peptide)
chain: VTHRLRISIPGITGR

Biological target: AgAbp1
Experiment: SPOT peptide array binding signal intensity (averaged, normalized) (arbitrary units (background-subtracted, floor 0; scale differs between SH3 domains)); higher = stronger binding of the SH3 domain to the peptide
In short: (§1)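 E. coli BL21(DE3) was used to express GST-fused SH3 domains from four yeast species, which were then purified on glutathione Sepharose. These were incubated at 10 μg/ml in TBS-based blocking buffer overnight at 4°C on cellulose membranes carrying synthetic 15-mer peptides, in which cysteines were replaced by serines. Binding signal is the replicate average of normalized, background-subtracted spot intensity, in arbitrary units that differ between domains.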

Binder | SPOT peptide array binding signal intensity
B1 | 9

Biological target: AgBbc1
Experiment: as above
In short: as §1

Binder | SPOT peptide array binding signal intensity
B1 | 193

Biological target: AgBem1-D1
Experiment: as above
In short: as §1

Binder | SPOT peptide array binding signal intensity
B1 | 126

Biological target: AgBzz1-D1
Experiment: as above
In short: as §1

Binder | SPOT peptide array binding signal intensity
B1 | 58

Biological target: AgBzz1-D2
Experiment: as above
In short: as §1

Binder | SPOT peptide array binding signal intensity
B1 | 136

Biological target: AgCyk3
Experiment: as above
In short: as §1

Binder | SPOT peptide array binding signal intensity
B1 | 25

Biological target: AgFus1
Experiment: as above
In short: as §1

Binder | SPOT peptide array binding signal intensity
B1 | 1200

Biological target: AgHof1
Experiment: as above
In short: as §1

Binder | SPOT peptide array binding signal intensity
B1 | 20.8

Biological target: AgHse1
Experiment: as above
In short: as §1

Binder | SPOT peptide array binding signal intensity
B1 | 650

Biological target: AgLsb1
Experiment: as above
In short: as §1

Binder | SPOT peptide array binding signal intensity
B1 | 4.5

Biological target: AgLsb4
Experiment: as above
In short: as §1

Binder | SPOT peptide array binding signal intensity
B1 | 430

Biological target: AgMyo5
Experiment: as above
In short: as §1

Binder | SPOT peptide array binding signal intensity
B1 | 1.75

Biological target: AgNbp2
Experiment: as above
In short: as §1

Binder | SPOT peptide array binding signal intensity
B1 | 123

Biological target: AgRvs167
Experiment: as above
In short: as §1

Binder | SPOT peptide array binding signal intensity
B1 | 20

Biological target: AgSho1
Experiment: as above
In short: as §1

Binder | SPOT peptide array binding signal intensity
B1 | 146

Biological target: AgSla1-D1-D2
Experiment: as above
In short: as §1

Binder | SPOT peptide array binding signal intensity
B1 | 88

Biological target: AgSla1-D3
Experiment: as above
In short: as §1

Binder | SPOT peptide array binding signal intensity
B1 | 3

Biological target: CaAbp1-D1
Experiment: as above
In short: as §1

Binder | SPOT peptide array binding signal intensity
B1 | 286

Biological target: CaAbp1-D2
Experiment: as above
In short: as §1

Binder | SPOT peptide array binding signal intensity
B1 | 146

Biological target: CaBbc1
Experiment: as above
In short: as §1

Binder | SPOT peptide array binding signal intensity
B1 | 234

Biological target: CaBem1-D1
Experiment: as above
In short: as §1

Binder | SPOT peptide array binding signal intensity
B1 | 36

Biological target: CaBzz1-D1
Experiment: as above
In short: as §1

Binder | SPOT peptide array binding signal intensity
B1 | 252

Biological target: CaBzz1-D2
Experiment: as above
In short: as §1

Binder | SPOT peptide array binding signal intensity
B1 | 114

Biological target: CaCyk3
Experiment: as above
In short: as §1

Binder | SPOT peptide array binding signal intensity
B1 | 39.5

Biological target: CaFus1
Experiment: as above
In short: as §1

Binder | SPOT peptide array binding signal intensity
B1 | 1410

Biological target: CaHof1
Experiment: as above
In short: as §1

Binder | SPOT peptide array binding signal intensity
B1 | 1.75

Biological target: CaHse1
Experiment: as above
In short: as §1

Binder | SPOT peptide array binding signal intensity
B1 | 56.8

Biological target: CaLsb1
Experiment: as above
In short: as §1

Binder | SPOT peptide array binding signal intensity
B1 | 1.25

Biological target: CaLsb4
Experiment: as above
In short: as §1

Binder | SPOT peptide array binding signal intensity
B1 | 47.5

Biological target: CaMyo5
Experiment: as above
In short: as §1

Binder | SPOT peptide array binding signal intensity
B1 | 34

Biological target: CaNbp2
Experiment: as above
In short: as §1

Binder | SPOT peptide array binding signal intensity
B1 | 882

Biological target: CaRvs167
Experiment: as above
In short: as §1

Binder | SPOT peptide array binding signal intensity
B1 | 640

Biological target: CaRvs167-3
Experiment: as above
In short: as §1

Binder | SPOT peptide array binding signal intensity
B1 | 2060

Biological target: CaSho1
Experiment: as above
In short: as §1

Binder | SPOT peptide array binding signal intensity
B1 | 1000

Biological target: CaSla1-D1-D2
Experiment: as above
In short: as §1

Binder | SPOT peptide array binding signal intensity
B1 | 16

Biological target: CaSla1-D3
Experiment: as above
In short: as §1

Binder | SPOT peptide array binding signal intensity
B1 | 252

Biological target: ScAbp1
Experiment: as above
In short: as §1

Binder | SPOT peptide array binding signal intensity
B1 | 9

Biological target: ScBbc1
Experiment: as above
In short: as §1

Binder | SPOT peptide array binding signal intensity
B1 | 16.2

Biological target: ScBem1-D1
Experiment: as above
In short: as §1

Binder | SPOT peptide array binding signal intensity
B1 | 33.5

Biological target: ScBzz1-D1
Experiment: as above
In short: as §1

Binder | SPOT peptide array binding signal intensity
B1 | 44.5

Biological target: ScBzz1-D2
Experiment: as above
In short: as §1

Binder | SPOT peptide array binding signal intensity
B1 | 374

Biological target: ScCyk3
Experiment: as above
In short: as §1

Binder | SPOT peptide array binding signal intensity
B1 | 82

Biological target: ScFus1
Experiment: as above
In short: as §1

Binder | SPOT peptide array binding signal intensity
B1 | 1730

Biological target: ScHof1
Experiment: as above
In short: as §1

Binder | SPOT peptide array binding signal intensity
B1 | 1

Biological target: ScHse1
Experiment: as above
In short: as §1

Binder | SPOT peptide array binding signal intensity
B1 | 1450

Biological target: ScLsb1
Experiment: as above
In short: as §1

Binder | SPOT peptide array binding signal intensity
B1 | 65

Biological target: ScLsb2
Experiment: as above
In short: as §1

Binder | SPOT peptide array binding signal intensity
B1 | 25

Biological target: ScLsb3
Experiment: as above
In short: as §1

Binder | SPOT peptide array binding signal intensity
B1 | 327

Biological target: ScLsb4
Experiment: as above
In short: as §1

Binder | SPOT peptide array binding signal intensity
B1 | 42

Biological target: ScMyo3
Experiment: as above
In short: as §1

Binder | SPOT peptide array binding signal intensity
B1 | ≤ 0

Biological target: ScMyo5
Experiment: as above
In short: as §1

Binder | SPOT peptide array binding signal intensity
B1 | 1.75

Biological target: ScNbp2
Experiment: as above
In short: as §1

Binder | SPOT peptide array binding signal intensity
B1 | 295

Biological target: ScPex13
Experiment: as above
In short: as §1

Binder | SPOT peptide array binding signal intensity
B1 | 7.5

Biological target: ScRvs167
Experiment: as above
In short: as §1

Binder | SPOT peptide array binding signal intensity
B1 | 45.2

Biological target: ScSho1
Experiment: as above
In short: as §1

Binder | SPOT peptide array binding signal intensity
B1 | 946

Biological target: ScSla1-D1-D2
Experiment: as above
In short: as §1

Binder | SPOT peptide array binding signal intensity
B1 | 159

Biological target: ScSla1-D3
Experiment: as above
In short: as §1

Binder | SPOT peptide array binding signal intensity
B1 | 46

Biological target: SpAbp1-D1
Experiment: as above
In short: as §1

Binder | SPOT peptide array binding signal intensity
B1 | 95.5

Biological target: SpBbc1
Experiment: as above
In short: as §1

Binder | SPOT peptide array binding signal intensity
B1 | 32.8

Biological target: SpBzz1-D1
Experiment: as above
In short: as §1

Binder | SPOT peptide array binding signal intensity
B1 | 396

Biological target: SpBzz1-D2
Experiment: as above
In short: as §1

Binder | SPOT peptide array binding signal intensity
B1 | ≤ 0

Biological target: SpCyk3
Experiment: as above
In short: as §1

Binder | SPOT peptide array binding signal intensity
B1 | 9

Biological target: SpHof1
Experiment: as above
In short: as §1

Binder | SPOT peptide array binding signal intensity
B1 | 353

Biological target: SpHof1-2
Experiment: as above
In short: as §1

Binder | SPOT peptide array binding signal intensity
B1 | 71

Biological target: SpHof1-3
Experiment: as above
In short: as §1

Binder | SPOT peptide array binding signal intensity
B1 | 594

Biological target: SpHse1
Experiment: as above
In short: as §1

Binder | SPOT peptide array binding signal intensity
B1 | 526

Biological target: SpLsb1
Experiment: as above
In short: as §1

Binder | SPOT peptide array binding signal intensity
B1 | 8.25

Biological target: SpLsb4
Experiment: as above
In short: as §1

Binder | SPOT peptide array binding signal intensity
B1 | 42

Biological target: SpMyo1
Experiment: as above
In short: as §1

Binder | SPOT peptide array binding signal intensity
B1 | 1

Biological target: SpNbp2
Experiment: as above
In short: as §1

Binder | SPOT peptide array binding signal intensity
B1 | 1510

Biological target: SpPex13
Experiment: as above
In short: as §1

Binder | SPOT peptide array binding signal intensity
B1 | 17

Biological target: SpRvs167
Experiment: as above
In short: as §1

Binder | SPOT peptide array binding signal intensity
B1 | 68.8

Biological target: SpSla1-D1-D2
Experiment: as above
In short: as §1

Binder | SPOT peptide array binding signal intensity
B1 | ≤ 0

Biological target: SpSla1-D3
Experiment: as above
In short: as §1

Binder | SPOT peptide array binding signal intensity
B1 | 10
